Potency, activity change, positive = activation and outcome data for seven compounds are collected here from PubChem BioAssay (Tox21).

A number with no mark means an inactive call. Records with an inconclusive call do not appear. Calls of active or inactive are those of the source. Unless noted, calls come from the whole dose curve; as a rule, active = well fitted curve in the direction sought with a large enough effect in the repeat runs; inconclusive = weak or mixed curves; inactive = no such curve, though single readings can be large; an effect the other way counts as inactive or inconclusive.

A short description of assay [1]: qHTS assay to identify small molecule antagonists of the estrogen related receptor (ERR) signaling pathway from Tox21 library - cell viability counter screen (AID 1224834). Note: nearly all actives have a fitted effect of over 30% in size. In a few lines:
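Viability readout (CellTiter-Fluor fluorescence, 30 min at 37 C) multiplexed with the ERR assay; cells treated 17.5 h at 37 C with compounds delivered in DMSO.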
On the technique in general: In qHTS, concentration-response curves come from the screen itself.

The target in assay [2] is Luciferin 4-monooxygenase (Photinus pyralis) (UniProt P08659). Kind of assay: qHTS assay to identify small molecule inhibitors of firefly luciferase (AID 1224835). Note: nearly all actives have a fitted effect of over 25% in size. Note: potency is the fitted concentration of half-maximal effect. In short, it runs like this:
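Quantitative HTS format; KM concentrations of both substrates. Purified P. pyralis FLuc activity quantified from luminescence images.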

The nature of assay [3]: qHTS assay to identify small molecule agonists of the constitutive androstane receptor (CAR) signaling pathway - cell viability counter screen (AID 1224836). Note: nearly all actives have a fitted effect of over 45% in size. In a few lines: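 Multiplexed viability check: HepG2-CYP2B6-hCAR cells, 15-point compound dosing, 0.75 uM PK11195 final, 23 h at 37 C, CellTiter-Fluor fluorescence.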
Assay [4] in a line: qHTS assay to identify small molecule antagonists of the constitutive androstane receptor (CAR) signaling pathway - cell viability counter screen (AID 1224837). Note: nearly all actives have a fitted effect of over 45% in size. In a few lines: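 Fluorescence from CellTiter-Fluor served as the viability signal. Human hepatoma HepG2 cells stably bearing hCAR and CYP2B6-2.2kb received compound plus CITCO (50 nM final) for 23 hr.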
The target of assay [5] is Nuclear receptor subfamily 1 group I member 3 (Homo sapiens) (UniProt Q14994). Kind of assay: qHTS assay to identify small molecule antagonists of the constitutive androstane receptor (CAR) signaling pathway (AID 1224838).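 Note: HepG2 cells stably expressing hCAR with CYP2B6 luciferase reporter stimulated by CITCO; nearly all actives have a fitted effect of over 40% in size.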 In a few lines:
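Quantitative HTS in double-stable HepG2-CYP2B6-hCAR cells. After 4 h plating, cells get compound (15 concentrations) and CITCO at 50 nM final, incubate 24 h at 37 C, then ONE-Glo luminescence is read.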

Assay [6] has the same target. Kind of assay: qHTS assay to identify small molecule agonists of the constitutive androstane receptor (CAR) signaling pathway (AID 1224839).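 For activation: HepG2 cells stably carrying human CAR and a CYP2B6 luciferase reporter.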 Note: nearly all actives have a fitted effect of over 15% in size. Note: potency is the fitted concentration of half-maximal effect. In a few lines: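 Using human hepatoma HepG2 cells engineered with hCAR and a CYP2B6-2.2kb reporter, 15-concentration compound series were incubated 24 h alongside PK11195 at 0.75 uM final, with luminescence quantified afterwards.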

The nature of assay [7]: qHTS assay to identify small molecule antagonists of the estrogen related receptor signaling pathway with the pleiotropic PPARgamma coactivator (PGC) from Tox21 10K library - cell viability counter screen (AID 1224840; active = well fitted cell-killing curve with a large enough effect in the repeat runs, not every such curve was filed as active; note: nearly all actives have a fitted effect of over 40% in size). In short, it runs like this:
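Compounds in DMSO, alongside positive and negative controls, were pinned onto PGC/ERR cells (2,000 per well). Exposure lasted 17.5 hours at 37 C, followed by a 30-minute CellTiter-Fluor incubation and fluorescence reading.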

Assay [8] in a line: qHTS assay to identify small molecule antagonists of the estrogen related receptor signaling pathway with the pleiotropic PPARgamma coactivator (PGC) from Tox21 10K library (AID 1224841; call rule not given here; note: actives are mostly falling curves and most rising ones were filed inactive; nearly all actives have a fitted effect of over 50% in size). In a few lines:
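Compound exposure ran 18 hours at 37 C in PGC/ERR cells (2,000/well) that had first rested 6 hours in a 37 C/5% CO2 incubator. Luciferase activity was then detected with One-Glo after a 30-minute room-temperature step.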

A short description of assay [9]: qHTS assay to identify small molecule agonists of the estrogen related receptor signaling pathway with the pleiotropic PPARgamma coactivator (PGC) from Tox21 10K library (AID 1224842). Note: nearly all actives have a fitted effect of over 15% in size. Note: potency is the fitted concentration of half-maximal effect. In a few lines:
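PGC/ERR reporter cells (NTP line) were seeded 2,000 per well, rested 6 h at 37 C/5% CO2, then pin-dosed with compounds in DMSO for 18 h at 37 C; luciferase read by One-Glo luminescence after 30 min at room temperature.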

Assay [10] is described as follows: qHTS assay to identify small molecule agonists of the hypoxia (HIF-1) signaling pathway - cell viability counter screen (AID 1224844; calls by dose curve; note: nearly all actives have a fitted effect of over 50% in size; note: potency is the fitted concentration of half-maximal effect). In short, it runs like this:
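Luminescent ATP content (CellTiter-Glo, 30 min, room temperature) served as the viability measure in HRE-bla ME-180 cells exposed to compounds for 17 hrs in low-serum medium (0.5% dialyzed FBS).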

Assay [11] in a line: qHTS assay to identify small molecule agonists of H2AX (AID 1224845; active = well fitted activation curve with a large enough effect in the signal ratio in the repeat runs, not every such curve was filed as active; the % refers to the signal ratio). In short, it runs like this:
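Wild-type CHO-K1 cells plated overnight, then exposed 3 hr at 37C to compounds at 15 concentrations (0.76% DMSO). Lysed, then HTRF anti-pH2AX(S139)-cryptate/anti-H2AX-d2 detection after 24 hr at room temperature; emissions 665 and 620 nm.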

Assay [12] can be described thus: qHTS assay to identify small molecule agonists of H2AX - cell viability counter screen (AID 1224847; calls by dose curve; note: nearly all actives have a fitted effect of over 30% in size; note: potency is the fitted concentration of half-maximal effect). In short, it runs like this: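 After overnight plating of 1000 CHO-K1 cells per well, a 15-concentration compound series was applied for 3 hr at 37C. Luminescence from CellTiter-Glo, read following 30 min at room temperature, reflected cell viability.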
Assay [13] can be described thus: qHTS assay to identify small molecule antagonists of the estrogen related receptor (ERR) signaling pathway from Tox21 library (AID 1224848). Note: nearly all actives have a fitted effect of over 50% in size. In a few lines: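 Cells: ERR line, 2,000/well; 6 h preincubation 37 C/5% CO2. Cpd in DMSO via pin tool; 18 h, 37 C. ONE-Glo, 30 min RT, luminescence.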
Assay [14] is described as follows: qHTS assay to identify small molecule agonists of the estrogen related receptor (ERR) signaling pathway from Tox21 library (AID 1224849; calls by dose curve; note: nearly all actives have a fitted effect of over 15% in size). As to conditions: ERR reporter cell line, ONE-Glo luciferase, 18 h; at 92.4 µM (top of the series) unless noted. In a few lines: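 We plated ERR reporter cells, waited 6 h, added compounds in DMSO by pin tool and incubated them 18 h at 37 C. ONE-Glo was then added and luminescence read after 30 min.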

The nature of assay [15]: qHTS RealTime-Glo MT Cell Viability Assay in HepG2 cells - 24 hour (AID 1224867). Note: nearly all actives have a fitted effect of over 50% in size. In short, it runs like this:
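Cell number in HepG2 cultures estimated from NanoLuc luminescence generated by metabolic reduction of a prosubstrate by living cells. The homogeneous, nonlytic format allowed repeated reads at 0, 8, 16, 24, 32 and 40 h of compound exposure.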

The nature of assay [16]: qHTS RealTime-Glo MT Cell Viability Assay in HEK293 cells - 32 hour (AID 1224868). In a few lines:
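Homogeneous bioluminescent viability format in HEK293 cells (600 cells/well). Following 5 h at 37 C/5% CO2, 23 nL compound was pintooled; the signal was measured repeatedly during 40 h incubation.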

A short description of assay [17]: A CellTox Green Cytotoxicity Assay to monitor cytotoxicity in HEK293 cells - 0 hour (AID 1224869). Note: nearly all actives have a fitted effect of over 50% in size. In a few lines:
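Each value comes from one timepoint of a single continuous run in which HEK293 cells with CellTox Green were exposed to compound for up to 40 h at 37 C, dye fluorescence rising with cell death.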

Assay [18] in a line: qHTS RealTime-Glo MT Cell Viability Assay in HepG2 cells - 40 hour (AID 1224870). Note: nearly all actives have a fitted effect of over 50% in size. In a few lines: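 HepG2 cells mixed with RealTime-Glo MT reagents (NanoLuc plus cell-permeant prosubstrate) were seeded at 600 cells/well, incubated 5 h at 37 C/5% CO2, then pinned with compounds in DMSO; nonlytic luminescence tracked viability during 40 h treatment.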
Assay [19] is described as follows: qHTS assay to identify small molecule agonists of the hypoxia (HIF-1) signaling pathway (AID 1224846; active = well fitted activation curve with a large enough effect in the signal ratio in the repeat runs, not every such curve was filed as active; the % refers to the signal ratio). In short, it runs like this:
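Measured by blue/green FRET after loading CCF4-AM: beta-lactamase expressed from a hypoxia response element in ME-180 cells. Test agents were delivered in DMSO and left 17 hrs; cells had been plated 5 hrs earlier in low-serum (0.5% dialyzed FBS) medium.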

Assay [20] has as its target Thyrotropin receptor (Homo sapiens) (UniProt P16473). The assay is described as follows: qHTS assay to identify small molecule agonists of the thyroid stimulating hormone receptor (TSHR) signaling pathway (AID 1224843; calls by dose curve; note: nearly all actives have a fitted effect of over 45% in size). In short, it runs like this: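 TSHR-expressing HEK293 cells (800 per well) were exposed to compounds for 30 min at room temperature. cAMP was then detected by HTRF competition with cAMP-d2 and anti-cAMP cryptate, read after 1 h at room temperature. Fifteen concentrations, triplicate.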
% is set by controls: 0 for no effect and ±100 for the full control effect.

Chain of Thyrotropin receptor (Homo sapiens) (P16473 whole entry, looked up): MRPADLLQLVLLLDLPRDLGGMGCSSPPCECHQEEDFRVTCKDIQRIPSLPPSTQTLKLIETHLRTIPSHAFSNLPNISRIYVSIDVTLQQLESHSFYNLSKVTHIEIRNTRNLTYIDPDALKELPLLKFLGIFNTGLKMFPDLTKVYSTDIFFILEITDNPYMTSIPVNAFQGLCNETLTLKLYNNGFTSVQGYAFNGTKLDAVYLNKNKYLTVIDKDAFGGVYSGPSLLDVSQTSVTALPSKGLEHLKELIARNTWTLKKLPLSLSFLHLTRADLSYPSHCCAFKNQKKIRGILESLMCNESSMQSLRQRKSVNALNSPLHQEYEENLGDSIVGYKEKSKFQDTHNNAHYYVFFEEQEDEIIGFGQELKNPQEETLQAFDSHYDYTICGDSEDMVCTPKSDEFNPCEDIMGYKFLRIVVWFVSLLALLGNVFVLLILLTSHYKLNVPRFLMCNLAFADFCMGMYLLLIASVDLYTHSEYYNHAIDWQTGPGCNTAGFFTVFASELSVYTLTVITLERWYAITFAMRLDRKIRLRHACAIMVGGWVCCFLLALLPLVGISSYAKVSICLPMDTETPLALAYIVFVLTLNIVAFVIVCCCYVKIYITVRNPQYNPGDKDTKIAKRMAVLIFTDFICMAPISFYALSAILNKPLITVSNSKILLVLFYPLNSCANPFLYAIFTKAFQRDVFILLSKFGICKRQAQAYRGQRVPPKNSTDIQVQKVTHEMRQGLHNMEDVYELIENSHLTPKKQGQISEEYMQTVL
Chain of Luciferin 4-monooxygenase (Photinus pyralis) (P08659 whole entry, looked up): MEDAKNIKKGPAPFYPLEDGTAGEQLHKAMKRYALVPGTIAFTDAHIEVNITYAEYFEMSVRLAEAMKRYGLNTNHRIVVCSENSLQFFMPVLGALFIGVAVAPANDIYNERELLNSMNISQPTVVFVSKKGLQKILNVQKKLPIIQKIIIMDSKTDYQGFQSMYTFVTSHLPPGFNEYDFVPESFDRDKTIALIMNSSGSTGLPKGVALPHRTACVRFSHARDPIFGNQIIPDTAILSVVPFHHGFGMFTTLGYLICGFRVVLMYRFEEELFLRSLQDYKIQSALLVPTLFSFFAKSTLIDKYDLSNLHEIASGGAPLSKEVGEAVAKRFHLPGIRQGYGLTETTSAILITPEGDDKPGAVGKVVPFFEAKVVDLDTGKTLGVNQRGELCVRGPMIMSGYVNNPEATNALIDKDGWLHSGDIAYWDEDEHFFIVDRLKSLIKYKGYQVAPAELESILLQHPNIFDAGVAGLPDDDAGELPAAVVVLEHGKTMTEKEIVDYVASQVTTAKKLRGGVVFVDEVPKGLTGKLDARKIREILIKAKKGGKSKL
Chain of Nuclear receptor subfamily 1 group I member 3 (Homo sapiens) (Q14994 whole entry, looked up): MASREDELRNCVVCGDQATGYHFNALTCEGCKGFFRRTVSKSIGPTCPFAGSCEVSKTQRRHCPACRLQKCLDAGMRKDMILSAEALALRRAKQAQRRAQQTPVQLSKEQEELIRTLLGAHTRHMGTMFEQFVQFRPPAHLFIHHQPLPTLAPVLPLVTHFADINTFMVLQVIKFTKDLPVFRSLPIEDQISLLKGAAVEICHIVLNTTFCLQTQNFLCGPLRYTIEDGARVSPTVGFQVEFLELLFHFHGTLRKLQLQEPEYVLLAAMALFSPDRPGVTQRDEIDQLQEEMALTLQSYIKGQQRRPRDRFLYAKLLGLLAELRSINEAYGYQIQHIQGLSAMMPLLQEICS

In the case of `CN1C(=O)OC(C)(C)C1=O`, the Potency entry in [1], in assay [2], in assay [3], in assay [4], in assay [5] and in assay [6] was “inactive” each time. The Potency result in [7], in assay [8], in [9], in assay [10], in assay [11] and in assay [12] was “inactive” each time. Further, the Potency entry in assay [13], in assay [15], in assay [16] and in assay [17] was “inactive” throughout. Also, in assay [14], the activity change, positive = activation was 4.82%.
`COc1ncnc(NS(=O)(=O)c2ccc(N)cc2)c1OC`: the Potency entry in [1], in [2], in [3], in assay [4], in [5] and in assay [6] was “inactive” each time. For the same compound, the Potency entry in assay [7], in assay [8], in [9], in [10], in assay [11] and in [12] was “inactive” in each case. Also, the Potency entry in assay [13], in [15], in assay [16], in [17] and in assay [18] was “inactive” in each case. In addition, the activity change, positive = activation in assay [14] is 1.61% [at 42.5 µM].
As for `O=c1cc(-c2ccccc2)oc2ccc3ccccc3c12`, the Potency result in [1], in [3], in assay [4], in assay [5], in [7] and in assay [8] was “inactive” in each case. Besides, the Potency result in assay [13], in assay [15], in assay [16], in assay [17] and in assay [18] was “inactive” in each case. For the same compound, the Potency was 0.0356 µM (active) in [2]; 4.86 µM (active) in assay [6]; 0.243 µM (active) in assay [9]; 24.5 µM (active) in assay [10]; 25.3 µM (active) in [12]. Also, in [19], the result was inactive. In addition, in assay [14], the activity change, positive = activation was -35% (active).
Regarding `N#CCc1ccc(Cl)cc1Cl`, the Potency result in assay [1], in [2], in assay [3], in assay [4], in [5] and in assay [6] was “inactive” throughout. Also, the Potency entry in [7], in assay [8], in assay [9], in assay [10], in [11] and in assay [13] was “inactive” in each case. Further, the Potency entry in assay [15], in [16], in [17] and in assay [18] was “inactive” throughout. Also, the compound was classed as inactive in assay [19]. Also, the activity change, positive = activation in [14] is 0.109%.
With `O=C(O)c1ccc(OCCCOc2ccc(C(=O)O)cc2)cc1`, the Potency entry in [1], in [2], in [3], in assay [4], in assay [5] and in [6] was “inactive” throughout. Also, the Potency entry in assay [7], in [8], in [9], in assay [20], in [10] and in assay [11] was “inactive” each time. Further, the Potency entry in assay [12], in assay [13], in assay [15], in [16], in assay [17] and in [18] was “inactive” in each case. In addition, in assay [19], the compound was called inactive. For the same compound, the activity change, positive = activation in assay [14] was 7.07% [at 42.5 µM].
On to `Cc1ccccc1N=C(N)Nc1ccccc1C`, for which the Potency entry in [1], in assay [2], in assay [3], in [4], in assay [5] and in assay [6] was “inactive” throughout. The Potency entry in [7], in [8], in [9], in assay [20], in assay [10] and in assay [11] was “inactive” throughout. Besides, the Potency entry in [12], in assay [13], in assay [15], in [16] and in assay [17] was “inactive” in each case. In addition, the outcome in assay [19] was inactive. Also, the activity change, positive = activation in assay [14] is -3.25%.
`CCC(C)(C)OC`: the Potency result in assay [1], in assay [2], in assay [3], in assay [4], in [5] and in [6] was “inactive” each time. For the same compound, the Potency entry in assay [7], in assay [8], in [9], in assay [20], in [11] and in [12] was “inactive” throughout. Besides, the Potency result in assay [13], in assay [15], in assay [16], in assay [17] and in assay [18] was “inactive” each time. The compound was classed as inactive in assay [19]. The activity change, positive = activation in [14] is -8.72%.
